Laboratory results as given in the supplement of paper PMC11732987, “Enantioselective OTUD7B fragment discovery through chemoproteomics screening and high-throughput optimisation” (Communications Chemistry, 2025).

Key:
Test in all cases: log2 ratio of Biotin-Ahx-Ub-VS probe labelling (fragment/DMSO); higher = less target engagement (more negative = stronger competition), active = hit call of the paper (q ≤ 0.05, log2 ratio ≤ -1)
Conditions in all cases: compound concentration: 200 uM; treatment time: 3 h
[1] = target: USP34 (UniProt Q70CQ2)
In short: (§1)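 Triplicate samples of HEK293T lysate, 495 µg each, received fragment at 200 µM or vehicle for 3 h, followed by Biotin-Ahx-Ub-VS (0.5 µM final) for 1 h. After NeutrAvidin enrichment of labelled DUBs and LysC/trypsin digestion, peptides were run by diaPASEF LC-MS/MS. The values are average log2 fragment/vehicle ratios from global-median-normalised Spectronaut label-free quantities, tested by unpaired t-test on proteins having ≥2 unique peptides.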

[2] = target: T1, USP36 (UniProt Q9P275)
T1 sequence (whole entry): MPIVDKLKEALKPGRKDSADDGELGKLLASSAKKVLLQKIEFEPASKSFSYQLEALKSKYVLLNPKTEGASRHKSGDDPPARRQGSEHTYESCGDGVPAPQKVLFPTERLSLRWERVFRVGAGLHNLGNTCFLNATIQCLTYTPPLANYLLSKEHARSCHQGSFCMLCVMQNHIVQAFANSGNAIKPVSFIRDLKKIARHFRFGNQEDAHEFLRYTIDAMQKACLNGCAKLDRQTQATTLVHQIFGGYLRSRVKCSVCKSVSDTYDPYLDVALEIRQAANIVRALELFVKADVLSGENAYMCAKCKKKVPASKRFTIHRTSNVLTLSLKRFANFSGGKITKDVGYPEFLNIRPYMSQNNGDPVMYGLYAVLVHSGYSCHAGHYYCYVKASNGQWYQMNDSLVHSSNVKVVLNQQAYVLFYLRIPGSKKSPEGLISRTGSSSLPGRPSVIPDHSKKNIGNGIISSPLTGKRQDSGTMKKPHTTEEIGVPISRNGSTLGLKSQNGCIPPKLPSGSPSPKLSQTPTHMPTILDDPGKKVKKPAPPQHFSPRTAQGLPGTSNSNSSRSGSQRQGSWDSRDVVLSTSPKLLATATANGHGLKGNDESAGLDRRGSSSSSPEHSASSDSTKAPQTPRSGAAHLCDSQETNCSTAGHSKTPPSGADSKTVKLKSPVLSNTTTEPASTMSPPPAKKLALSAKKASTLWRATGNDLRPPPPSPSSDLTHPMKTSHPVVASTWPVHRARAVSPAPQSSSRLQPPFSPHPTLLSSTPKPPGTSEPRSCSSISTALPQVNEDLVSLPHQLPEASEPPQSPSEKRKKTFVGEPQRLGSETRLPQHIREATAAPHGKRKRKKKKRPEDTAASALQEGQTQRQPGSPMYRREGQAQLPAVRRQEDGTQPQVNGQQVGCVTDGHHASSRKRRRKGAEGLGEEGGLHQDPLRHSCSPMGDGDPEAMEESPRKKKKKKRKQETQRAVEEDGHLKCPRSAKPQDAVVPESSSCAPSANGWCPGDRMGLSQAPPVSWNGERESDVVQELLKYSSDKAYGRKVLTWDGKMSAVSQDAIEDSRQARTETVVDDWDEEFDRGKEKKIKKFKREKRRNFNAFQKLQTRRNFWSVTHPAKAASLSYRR
In short: as §1

[3] = target: T2, USP38 (UniProt Q8NB14)
T2 sequence (whole entry): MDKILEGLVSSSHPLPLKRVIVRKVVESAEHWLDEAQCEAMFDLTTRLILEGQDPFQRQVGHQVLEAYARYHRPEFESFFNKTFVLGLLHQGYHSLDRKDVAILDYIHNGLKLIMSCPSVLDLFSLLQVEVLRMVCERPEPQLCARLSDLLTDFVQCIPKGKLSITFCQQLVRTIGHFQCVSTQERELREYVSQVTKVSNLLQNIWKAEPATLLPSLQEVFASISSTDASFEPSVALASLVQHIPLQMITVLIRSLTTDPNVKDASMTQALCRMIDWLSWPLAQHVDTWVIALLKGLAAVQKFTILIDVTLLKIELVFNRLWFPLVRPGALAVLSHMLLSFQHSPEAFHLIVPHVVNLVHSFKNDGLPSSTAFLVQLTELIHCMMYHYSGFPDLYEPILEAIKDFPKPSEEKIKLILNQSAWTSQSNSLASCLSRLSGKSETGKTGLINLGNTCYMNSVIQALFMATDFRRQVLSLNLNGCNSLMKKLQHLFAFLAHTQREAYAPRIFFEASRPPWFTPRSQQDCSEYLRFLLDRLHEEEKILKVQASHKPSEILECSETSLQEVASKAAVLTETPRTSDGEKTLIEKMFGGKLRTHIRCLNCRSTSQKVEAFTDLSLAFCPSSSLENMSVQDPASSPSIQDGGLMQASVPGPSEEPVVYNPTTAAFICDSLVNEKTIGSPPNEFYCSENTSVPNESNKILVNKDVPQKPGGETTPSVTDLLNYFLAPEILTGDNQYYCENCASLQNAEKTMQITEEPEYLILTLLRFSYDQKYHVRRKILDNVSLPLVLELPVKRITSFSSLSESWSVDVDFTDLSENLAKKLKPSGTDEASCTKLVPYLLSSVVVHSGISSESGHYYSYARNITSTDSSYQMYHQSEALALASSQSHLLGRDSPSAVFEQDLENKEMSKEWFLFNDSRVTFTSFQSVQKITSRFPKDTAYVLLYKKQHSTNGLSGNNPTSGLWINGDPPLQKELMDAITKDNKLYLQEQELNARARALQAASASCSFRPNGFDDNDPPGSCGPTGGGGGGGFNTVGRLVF
In short: as §1

[4] = target: T3, USP39 (UniProt Q53GS9)
T3 sequence (whole entry): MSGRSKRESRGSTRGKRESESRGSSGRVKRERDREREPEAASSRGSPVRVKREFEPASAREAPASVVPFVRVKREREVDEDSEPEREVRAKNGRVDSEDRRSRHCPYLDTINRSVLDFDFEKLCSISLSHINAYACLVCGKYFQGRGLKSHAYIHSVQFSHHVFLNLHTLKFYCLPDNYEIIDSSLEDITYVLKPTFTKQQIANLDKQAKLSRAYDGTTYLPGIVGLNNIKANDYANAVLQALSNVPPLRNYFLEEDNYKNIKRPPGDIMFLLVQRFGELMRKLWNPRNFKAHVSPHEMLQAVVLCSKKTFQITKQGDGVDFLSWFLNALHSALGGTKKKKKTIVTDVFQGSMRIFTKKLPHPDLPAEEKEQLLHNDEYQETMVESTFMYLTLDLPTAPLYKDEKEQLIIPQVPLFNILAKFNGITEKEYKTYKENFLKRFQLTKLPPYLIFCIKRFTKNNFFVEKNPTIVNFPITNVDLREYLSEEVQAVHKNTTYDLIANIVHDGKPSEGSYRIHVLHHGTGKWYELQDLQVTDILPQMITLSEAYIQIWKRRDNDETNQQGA
In short: as §1

[5] = target: T4, USP4 (UniProt Q13107)
T4 sequence (whole entry): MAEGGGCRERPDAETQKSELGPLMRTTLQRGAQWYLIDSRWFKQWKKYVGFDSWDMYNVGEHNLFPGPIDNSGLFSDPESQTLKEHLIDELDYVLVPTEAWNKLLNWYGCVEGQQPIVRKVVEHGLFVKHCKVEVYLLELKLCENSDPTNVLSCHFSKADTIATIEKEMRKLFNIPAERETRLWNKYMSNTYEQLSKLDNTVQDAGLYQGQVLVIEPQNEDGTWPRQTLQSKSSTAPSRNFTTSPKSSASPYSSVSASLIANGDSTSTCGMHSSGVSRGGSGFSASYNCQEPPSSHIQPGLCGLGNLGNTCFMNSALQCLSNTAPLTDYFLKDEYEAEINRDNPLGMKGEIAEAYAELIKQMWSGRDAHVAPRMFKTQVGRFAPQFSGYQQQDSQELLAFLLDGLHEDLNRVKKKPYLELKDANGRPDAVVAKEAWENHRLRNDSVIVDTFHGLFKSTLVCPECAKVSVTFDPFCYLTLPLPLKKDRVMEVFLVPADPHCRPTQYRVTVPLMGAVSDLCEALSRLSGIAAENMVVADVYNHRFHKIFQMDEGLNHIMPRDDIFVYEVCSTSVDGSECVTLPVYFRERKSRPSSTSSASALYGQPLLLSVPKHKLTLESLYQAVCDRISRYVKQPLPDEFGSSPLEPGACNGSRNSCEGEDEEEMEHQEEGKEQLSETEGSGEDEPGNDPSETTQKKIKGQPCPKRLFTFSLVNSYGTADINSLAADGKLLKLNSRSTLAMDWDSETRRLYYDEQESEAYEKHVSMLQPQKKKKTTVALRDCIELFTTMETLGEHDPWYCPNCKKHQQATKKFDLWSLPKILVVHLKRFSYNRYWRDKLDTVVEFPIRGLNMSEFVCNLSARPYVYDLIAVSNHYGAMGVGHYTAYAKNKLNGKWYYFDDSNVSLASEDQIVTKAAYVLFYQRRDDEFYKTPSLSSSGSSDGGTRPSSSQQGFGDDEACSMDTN
In short: as §1

Measured: log2 ratio of Biotin-Ahx-Ub-VS probe labelling

USP34, sequence (Q70CQ2 whole entry, the tested form may be a part): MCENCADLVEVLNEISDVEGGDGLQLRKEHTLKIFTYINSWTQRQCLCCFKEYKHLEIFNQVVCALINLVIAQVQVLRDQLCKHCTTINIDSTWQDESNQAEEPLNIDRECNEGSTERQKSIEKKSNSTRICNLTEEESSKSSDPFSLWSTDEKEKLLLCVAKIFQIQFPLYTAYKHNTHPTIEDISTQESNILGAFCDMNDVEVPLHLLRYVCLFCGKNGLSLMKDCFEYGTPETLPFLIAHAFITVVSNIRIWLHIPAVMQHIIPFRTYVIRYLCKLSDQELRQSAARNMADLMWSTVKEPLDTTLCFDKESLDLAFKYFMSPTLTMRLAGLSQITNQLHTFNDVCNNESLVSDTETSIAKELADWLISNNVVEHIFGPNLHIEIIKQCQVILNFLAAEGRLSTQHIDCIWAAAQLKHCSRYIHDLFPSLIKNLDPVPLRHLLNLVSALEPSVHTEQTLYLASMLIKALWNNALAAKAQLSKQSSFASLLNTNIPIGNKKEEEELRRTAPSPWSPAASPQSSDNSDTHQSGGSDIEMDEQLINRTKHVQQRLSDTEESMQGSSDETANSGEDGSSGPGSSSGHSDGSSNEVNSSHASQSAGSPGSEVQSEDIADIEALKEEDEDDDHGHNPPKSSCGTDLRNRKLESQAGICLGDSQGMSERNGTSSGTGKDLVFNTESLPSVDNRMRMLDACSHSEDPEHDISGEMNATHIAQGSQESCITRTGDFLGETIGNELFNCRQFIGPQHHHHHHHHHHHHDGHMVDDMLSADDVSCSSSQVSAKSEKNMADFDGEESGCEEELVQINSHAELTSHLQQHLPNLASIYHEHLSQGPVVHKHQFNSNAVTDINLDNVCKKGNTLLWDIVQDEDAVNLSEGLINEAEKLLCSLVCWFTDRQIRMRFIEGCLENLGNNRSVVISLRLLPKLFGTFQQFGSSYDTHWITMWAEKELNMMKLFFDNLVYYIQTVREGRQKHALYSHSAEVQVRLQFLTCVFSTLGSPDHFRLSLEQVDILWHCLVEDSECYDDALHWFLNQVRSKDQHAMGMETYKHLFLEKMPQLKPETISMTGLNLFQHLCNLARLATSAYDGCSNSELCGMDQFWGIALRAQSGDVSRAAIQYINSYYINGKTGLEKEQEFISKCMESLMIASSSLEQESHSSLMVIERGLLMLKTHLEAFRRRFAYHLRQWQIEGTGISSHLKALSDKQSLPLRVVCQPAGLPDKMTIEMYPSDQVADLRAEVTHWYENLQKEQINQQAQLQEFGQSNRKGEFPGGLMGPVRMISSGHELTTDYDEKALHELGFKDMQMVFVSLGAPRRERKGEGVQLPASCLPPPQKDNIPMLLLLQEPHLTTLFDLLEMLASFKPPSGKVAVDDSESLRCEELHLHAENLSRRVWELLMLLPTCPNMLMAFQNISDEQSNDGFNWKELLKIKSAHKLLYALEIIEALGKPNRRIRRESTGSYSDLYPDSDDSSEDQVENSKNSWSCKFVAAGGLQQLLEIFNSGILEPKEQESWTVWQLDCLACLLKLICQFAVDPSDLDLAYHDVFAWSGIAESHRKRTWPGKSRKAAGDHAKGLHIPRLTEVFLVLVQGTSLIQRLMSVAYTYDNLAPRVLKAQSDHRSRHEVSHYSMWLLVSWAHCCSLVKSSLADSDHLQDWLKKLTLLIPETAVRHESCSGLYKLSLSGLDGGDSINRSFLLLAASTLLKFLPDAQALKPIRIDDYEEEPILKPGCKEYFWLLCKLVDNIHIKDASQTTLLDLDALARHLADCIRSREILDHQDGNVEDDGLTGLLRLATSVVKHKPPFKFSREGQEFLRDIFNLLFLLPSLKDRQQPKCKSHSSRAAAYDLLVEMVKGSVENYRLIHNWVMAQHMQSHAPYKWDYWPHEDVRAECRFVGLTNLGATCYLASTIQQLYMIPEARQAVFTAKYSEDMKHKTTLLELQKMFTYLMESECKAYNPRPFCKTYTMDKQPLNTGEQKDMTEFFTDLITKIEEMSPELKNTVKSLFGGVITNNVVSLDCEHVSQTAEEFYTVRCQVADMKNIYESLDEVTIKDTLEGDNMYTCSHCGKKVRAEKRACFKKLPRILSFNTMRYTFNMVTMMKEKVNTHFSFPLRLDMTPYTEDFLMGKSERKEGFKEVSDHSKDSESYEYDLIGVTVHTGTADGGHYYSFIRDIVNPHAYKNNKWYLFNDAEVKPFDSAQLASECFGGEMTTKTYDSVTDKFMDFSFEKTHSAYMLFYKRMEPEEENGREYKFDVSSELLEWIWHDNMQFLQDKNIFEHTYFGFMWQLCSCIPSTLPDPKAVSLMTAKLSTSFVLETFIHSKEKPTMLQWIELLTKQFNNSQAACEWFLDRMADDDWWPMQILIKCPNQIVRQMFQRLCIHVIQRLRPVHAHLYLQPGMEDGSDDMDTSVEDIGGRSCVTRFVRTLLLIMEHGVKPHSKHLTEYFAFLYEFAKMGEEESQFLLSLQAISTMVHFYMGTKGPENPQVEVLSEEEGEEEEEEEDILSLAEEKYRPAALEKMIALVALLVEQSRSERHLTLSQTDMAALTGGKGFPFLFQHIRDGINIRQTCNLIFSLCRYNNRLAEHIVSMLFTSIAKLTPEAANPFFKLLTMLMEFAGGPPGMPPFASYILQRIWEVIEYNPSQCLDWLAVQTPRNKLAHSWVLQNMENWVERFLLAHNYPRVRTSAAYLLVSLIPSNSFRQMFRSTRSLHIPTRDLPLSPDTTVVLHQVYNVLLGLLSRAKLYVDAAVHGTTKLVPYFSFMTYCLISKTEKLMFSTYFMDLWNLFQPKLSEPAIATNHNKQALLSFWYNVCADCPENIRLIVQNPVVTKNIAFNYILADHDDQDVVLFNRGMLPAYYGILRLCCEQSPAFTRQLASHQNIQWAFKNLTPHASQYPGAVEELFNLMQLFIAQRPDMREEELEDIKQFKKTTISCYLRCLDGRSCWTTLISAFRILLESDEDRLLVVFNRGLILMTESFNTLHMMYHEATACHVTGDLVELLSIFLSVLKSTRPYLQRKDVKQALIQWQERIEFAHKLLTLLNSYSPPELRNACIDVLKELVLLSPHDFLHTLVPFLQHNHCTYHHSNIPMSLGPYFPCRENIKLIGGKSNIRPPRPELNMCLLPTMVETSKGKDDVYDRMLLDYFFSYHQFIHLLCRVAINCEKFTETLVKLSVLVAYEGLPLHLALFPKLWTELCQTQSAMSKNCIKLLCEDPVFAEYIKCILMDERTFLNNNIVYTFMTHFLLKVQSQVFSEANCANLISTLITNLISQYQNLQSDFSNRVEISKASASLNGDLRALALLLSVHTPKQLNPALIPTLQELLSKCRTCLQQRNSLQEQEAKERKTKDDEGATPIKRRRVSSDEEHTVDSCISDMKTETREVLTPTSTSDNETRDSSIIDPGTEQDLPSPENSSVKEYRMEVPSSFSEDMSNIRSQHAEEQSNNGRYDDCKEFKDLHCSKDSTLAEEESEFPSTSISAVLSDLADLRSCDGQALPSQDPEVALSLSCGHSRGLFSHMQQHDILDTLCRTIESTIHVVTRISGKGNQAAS

Cc1nc(CC2CCN(C(=O)CCl)CC2)no1
inactive: [1] -0.459 | [2] -0.425 | [3] -0.544 | [4] 0.344 | [5] -0.686
